# Data: PubChem BioAssay
# Unmarked numbers belong to inactive results. Results filed as inconclusive are left out. Active and inactive are the calls of the source. Unless noted, no cut-off is given here; in the data, nearly all actives have AC50 up to about 26 µM.
# Experiments:
# [1] = growth inhibition of DIPG glioma cells, dose response, cell-based, SU-DIPG-XVII, MIPE5.0, CellTiter-Glo, qHTS (AID 1347060); details: SU-DIPG-XVII viability, CellTiter-Glo ATP luminescence;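 for AC50: cells exposed to compound for 48 hours before viability readout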
# [2] = growth inhibition of DIPG glioma cells, dose response, cell-based, SU-DIPG-XIII, MIPE4.0, CellTiter-Glo, qHTS (AID 1347061; cut-off not given, nearly all actives have AC50 up to about 37 µM;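 note: cells exposed to compound for 48 hours before readout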); details: SU-DIPG-XIII viability, CellTiter-Glo ATP luminescence
# [3] = growth inhibition of DIPG glioma cells, dose response, cell-based, JHH-DIPG-1, MIPE4.0, CellTiter-Glo, qHTS (AID 1347062; cut-off not given, nearly all actives have AC50 up to about 27 µM;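 for AC50: cells exposed to compound for two days before readout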); details: JHH-DIPG-1 viability, CellTiter-Glo ATP luminescence
# [4] = growth inhibition of DIPG glioma cells, dose response, cell-based, SU-DIPG-IV, MIPE4.0, CellTiter-Glo, qHTS (AID 1347063; cut-off not given, nearly all actives have AC50 up to about 30 µM;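 note: compound exposure lasted 48 hours before the viability readout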); details: SU-DIPG-IV viability, CellTiter-Glo ATP luminescence
# [5] = viability loss in pontine glioma line – cell-based, SU-DIPG-XXV, MIPE5.0, CellTiter-Glo, qHTS, dose response (AID 1347065); details: CellTiter-Glo ATP luminescence;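 note: cells exposed to compound for 48 hours before ATP readout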
# [6] = SU-DIPG-VI glioma cell viability, MIPE4.0 library, CellTiter-Glo luminescence, qHTS (AID 1347066; cut-off not given, nearly all actives have AC50 up to about 30 µM;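 note: cells exposed to compound for 48 hours before readout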); details: CellTiter-Glo ATP luminescence
# [7] = JHH-DIPG-1 glioma cell viability, MIPE5.0 library, CellTiter-Glo luminescence, qHTS (AID 1347067); details: JHH-DIPG-1 glioma viability, CellTiter-Glo ATP luminescence;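 note: cells exposed to compound for 48 hours before readout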
# [8] = SU-DIPG-XXV glioma cell viability, MIPE5.0 library, qHTS (AID 1347068; cut-off not given, nearly all actives have IC50 up to about 30 µM;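 for IC50: cells exposed to compound for 48 hours before viability readout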)
# [9] = Cy5 fluorescence interference with SSB-bound oligo, artefact control for HCV NS3 helicase inhibitor project, biochemical, NIH Clinical Collection, E. coli SSB (AID 743268; call rule not given here)
# [10] = tested on: Hepatitis C virus NS3 helicase; test: HCV NS3 helicase inhibitors, primary screen, biochemical, fluorescence polarization, NIH Clinical Collection (AID 743270; call rule not given here); details: NS3 helicase binding to Cy5-dT15 DNA, hits give high values, concentration not given here
# [11] = molecular target: Single-stranded DNA-binding protein (Escherichia coli (strain K12)) (UniProt P0AGE0); test: E. coli SSB displacement from DNA, counter-screen for HCV NS3 helicase inhibitor project, biochemical, fluorescence polarization, NIH Clinical Collection (AID 743271; in the data active = inhibition above about 28%); details: hits give high values, concentration not given here
# [12] = fluorescence interference in NS3h assay format, artefact control for HCV NS3 helicase inhibitor project, biochemical, NIH Clinical Collection (AID 743272; call rule not given here;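 note: HCV NS3 helicase with a Cy5 labelled single stranded DNA probe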); details: fluorescence interference counterscreen, hits give low values
# F380Y/beta4 = test: modulators of BK channel variants, profiling panel, selectivity assay, cell-based, U2OS BacMam, thallium flux, beta subunits (AID 1259406;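 active = thallium flux through the channel raised or lowered by more than 3 SD from vehicle-only wells, actives on both sides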;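 note: initial slope of Thallos dye fluorescence rise after thallium is added; log ratio against the mean of 0.3% DMSO vehicle wells on the same plate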); details: at 30 µM
# [13] = molecular target: Calcium-activated potassium channel subunit alpha-1 (Homo sapiens) + Leucine-rich repeat-containing protein 26 (Homo sapiens) (UniProt Q12791+Q2I0M4); test: as above; details: F380Y/Slo1WT/gamma1, at 30 µM
# R275C/beta4 = test: as above; details: at 30 µM
# [14] = tested on: Aerobactin synthetase IucA (Klebsiella pneumoniae); test: IucA aerobactin synthetase inhibitors, biochemical, Tocris library, absorbance (AID 1345561; call rule not given here;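 note: 100% = enzyme without compound and 0% = no enzyme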); details: purified IucA enzyme assay, absorbance (OD) read-out; hits give low values;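 tested at 8 µM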
# Sequence of Calcium-activated potassium channel subunit alpha-1 (Homo sapiens) + Leucine-rich repeat-containing protein 26 (Homo sapiens) (Q2I0M4 whole entry, looked up, one chain of several): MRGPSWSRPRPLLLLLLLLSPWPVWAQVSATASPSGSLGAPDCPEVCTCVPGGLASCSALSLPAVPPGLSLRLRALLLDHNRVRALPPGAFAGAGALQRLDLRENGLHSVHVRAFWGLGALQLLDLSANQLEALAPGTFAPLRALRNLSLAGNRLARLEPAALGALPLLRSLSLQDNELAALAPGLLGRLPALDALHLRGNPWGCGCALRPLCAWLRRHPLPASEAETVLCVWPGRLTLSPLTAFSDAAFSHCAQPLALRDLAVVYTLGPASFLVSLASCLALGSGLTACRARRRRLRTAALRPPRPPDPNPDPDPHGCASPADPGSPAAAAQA
structure (smiles),measurement,setting,value
CN(C)[C@@H]1C(=O)C(C(N)=O)=C(O)[C@@]2(O)C(=O)C3=C(O)c4c(O)cccc4[C@@](C)(O)[C@H]3C[C@@H]12,outcome,[1],inactive
same,outcome,[2],inactive
same,outcome,[3],inactive
same,outcome,[4],inactive
same,outcome,[5],inactive
same,outcome,[6],inactive
same,outcome,[7],inactive
same,outcome,[8],inactive
CCCC(C)(COC(N)=O)COC(=O)NC(C)C (stereo not drawn),fluorescence ratio,[9],1.01
same,inhibition,[10],-6.82%
same,inhibition,[11],-2%
same,fluorescence ratio,[12],0.93
same,outcome,[2],inactive
same,outcome,[6],inactive
same,log fold change Tl+ flux,F380Y/beta4,0.0106
same,log fold change Tl+ flux,[13],0.00552
same,log fold change Tl+ flux,R275C/beta4,0.0318
C[C@@H]1C[C@@H]([C@H](O)CC2CC(=O)NC(=O)C2)C(=O)[C@@H](C)C1,AC50,[1],934 nM (active)
same,AC50,[3],743 nM (active)
same,AC50,[4],469 nM (active)
same,AC50,[5],372 nM (active)
same,outcome,[6],inactive
same,IC50,[8],934 nM (active)
O=C(O)c1nn(Cc2ccc(Cl)cc2Cl)c2ccccc12,remaining activity,[14],90.4%
same,outcome,[1],inactive
same,outcome,[2],inactive
same,outcome,[4],inactive
same,outcome,[5],inactive
same,outcome,[6],inactive
same,outcome,[7],inactive
same,outcome,[8],inactive
c1ccc2nc(N3CCNCC3)ccc2c1,remaining activity,[14],102%
CN1C(=O)CCS(=O)(=O)C1c1ccc(Cl)cc1 (stereo not drawn),remaining activity,[14],97.1%
same,outcome,[1],inactive
same,outcome,[2],inactive
same,outcome,[3],inactive
same,outcome,[4],inactive
same,outcome,[6],inactive
same,outcome,[7],inactive
same,outcome,[8],inactive
O=C(CCCN1CCC2(CC1)C(=O)NCN2c1ccccc1)c1ccc(F)cc1,remaining activity,[14],101%
O=c1[nH]oc2c1CCNC2,remaining activity,[14],79%
COC(=O)C1=CCCN(C)C1,outcome,[4],inactive
same,outcome,[6],inactive
C=C(C)[C@H]1Cc2c(ccc3c2O[C@@H]2COc4cc(OC)c(OC)cc4[C@@H]2C3=O)O1,AC50,[1],1320 nM (active)
same,outcome,[2],inactive
same,AC50,[5],1180 nM (active)
same,AC50,[7],1.48 µM (active)
